Measurements as given in publication PMC7862700, “An all-to-all approach to the identification of sequence-specific readers for epigenetic DNA modifications on cytosine”.

Experiments:
Test in all cases: DAPPL (digital affinity profiling via proximity ligation, sequencing); 10 mM Tris-HCl pH 7.5, 50 mM NaCl, 1 mM DTT, 4% glycerol, room temperature, 30 min; GST-TFs on glutathione beads, 16-mer random dsDNA library, 0.1% formaldehyde crosslink after washing; high values mean tight binding
FLI1 = molecular target: T1, FLI1 (Homo sapiens, UniProt Q01543 1-452); conditions: protein: recombinant; tags: N-terminal GST; dsDNA, one strand shown
T1 sequence: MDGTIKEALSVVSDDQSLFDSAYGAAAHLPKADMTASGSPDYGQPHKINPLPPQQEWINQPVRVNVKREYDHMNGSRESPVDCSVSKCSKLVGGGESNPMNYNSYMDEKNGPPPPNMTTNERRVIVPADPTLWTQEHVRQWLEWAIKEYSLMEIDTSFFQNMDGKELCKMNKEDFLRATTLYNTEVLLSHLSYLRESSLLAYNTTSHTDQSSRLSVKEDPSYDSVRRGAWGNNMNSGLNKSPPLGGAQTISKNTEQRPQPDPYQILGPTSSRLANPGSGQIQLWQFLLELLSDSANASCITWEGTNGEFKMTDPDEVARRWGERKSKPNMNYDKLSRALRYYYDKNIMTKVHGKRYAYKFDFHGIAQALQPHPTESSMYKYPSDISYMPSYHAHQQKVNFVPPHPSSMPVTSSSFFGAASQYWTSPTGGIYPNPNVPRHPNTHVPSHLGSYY
How it was run: (§1)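 Sequencing on an Illumina NextSeq500 followed washing, crosslinking with 0.1% formaldehyde, proximity ligation (BsaI/T4 ligase, 1 h, 37 °C) and PCR amplification of pools that had been incubated for 30 min at room temperature with 200 nmole of a random double-stranded 16-mer DNA library in Tris/NaCl/DTT/glycerol buffer. Each pool held DNA-barcoded human transcription factors, expressed in yeast as GST fusions and captured on glutathione beads, plus a tag-only sample. Binding signal is a hexamer's read frequency for a factor divided by its frequency in the tag-only sample.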

ELK1 = molecular target: T2, ELK1 (Homo sapiens, UniProt P19419 1-428); conditions: protein: recombinant; tags: N-terminal GST; dsDNA, one strand shown
T2 sequence: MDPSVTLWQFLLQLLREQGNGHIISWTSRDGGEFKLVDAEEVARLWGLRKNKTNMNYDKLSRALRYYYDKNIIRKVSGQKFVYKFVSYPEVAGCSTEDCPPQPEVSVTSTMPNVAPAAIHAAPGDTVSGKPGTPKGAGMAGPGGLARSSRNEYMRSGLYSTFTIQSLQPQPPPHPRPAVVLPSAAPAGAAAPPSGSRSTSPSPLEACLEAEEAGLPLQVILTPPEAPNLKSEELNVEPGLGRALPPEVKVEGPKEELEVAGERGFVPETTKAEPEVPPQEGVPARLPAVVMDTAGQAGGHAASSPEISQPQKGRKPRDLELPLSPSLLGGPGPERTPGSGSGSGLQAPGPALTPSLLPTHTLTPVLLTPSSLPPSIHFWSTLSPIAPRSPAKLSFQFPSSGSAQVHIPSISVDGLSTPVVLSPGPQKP
How it was run: as §1

GABPA = molecular target: T3, GABPA (Homo sapiens, UniProt Q06546 1-454); conditions: protein: recombinant; tags: N-terminal GST; dsDNA, one strand shown
T3 sequence: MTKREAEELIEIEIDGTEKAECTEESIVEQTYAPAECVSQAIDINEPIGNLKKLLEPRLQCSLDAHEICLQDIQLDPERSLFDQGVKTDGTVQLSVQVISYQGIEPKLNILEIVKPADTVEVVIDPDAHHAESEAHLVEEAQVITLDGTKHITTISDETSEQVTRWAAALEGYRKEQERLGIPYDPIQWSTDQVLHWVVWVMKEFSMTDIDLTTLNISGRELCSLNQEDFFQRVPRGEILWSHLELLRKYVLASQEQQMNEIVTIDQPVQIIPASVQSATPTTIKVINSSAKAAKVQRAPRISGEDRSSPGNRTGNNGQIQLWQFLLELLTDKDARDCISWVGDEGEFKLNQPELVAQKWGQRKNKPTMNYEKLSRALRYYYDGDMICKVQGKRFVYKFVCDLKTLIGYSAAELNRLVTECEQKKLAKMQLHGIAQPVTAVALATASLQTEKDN
How it was run: as §1

ERG = molecular target: T4, ERG (Homo sapiens, UniProt P11308 1-479); conditions: protein: recombinant; tags: N-terminal GST; dsDNA, one strand shown
T4 sequence: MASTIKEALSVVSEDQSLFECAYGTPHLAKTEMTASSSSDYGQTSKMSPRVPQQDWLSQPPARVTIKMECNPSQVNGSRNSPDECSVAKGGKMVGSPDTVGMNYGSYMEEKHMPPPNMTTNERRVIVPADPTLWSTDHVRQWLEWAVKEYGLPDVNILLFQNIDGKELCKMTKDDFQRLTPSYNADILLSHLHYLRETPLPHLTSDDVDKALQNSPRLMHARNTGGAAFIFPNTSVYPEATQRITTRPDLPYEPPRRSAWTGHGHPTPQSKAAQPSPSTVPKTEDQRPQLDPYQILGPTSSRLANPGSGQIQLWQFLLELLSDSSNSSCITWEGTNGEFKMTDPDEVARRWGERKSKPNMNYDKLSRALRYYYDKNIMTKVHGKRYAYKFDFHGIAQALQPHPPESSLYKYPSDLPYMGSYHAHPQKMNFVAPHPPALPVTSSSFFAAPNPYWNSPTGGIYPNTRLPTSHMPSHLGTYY
How it was run: as §1

ELF1 = ELF1 (Homo sapiens, UniProt P32519 1-619); conditions: protein: recombinant; tags: N-terminal GST; dsDNA, one strand shown
Chain of ELF1 (P32519 whole entry): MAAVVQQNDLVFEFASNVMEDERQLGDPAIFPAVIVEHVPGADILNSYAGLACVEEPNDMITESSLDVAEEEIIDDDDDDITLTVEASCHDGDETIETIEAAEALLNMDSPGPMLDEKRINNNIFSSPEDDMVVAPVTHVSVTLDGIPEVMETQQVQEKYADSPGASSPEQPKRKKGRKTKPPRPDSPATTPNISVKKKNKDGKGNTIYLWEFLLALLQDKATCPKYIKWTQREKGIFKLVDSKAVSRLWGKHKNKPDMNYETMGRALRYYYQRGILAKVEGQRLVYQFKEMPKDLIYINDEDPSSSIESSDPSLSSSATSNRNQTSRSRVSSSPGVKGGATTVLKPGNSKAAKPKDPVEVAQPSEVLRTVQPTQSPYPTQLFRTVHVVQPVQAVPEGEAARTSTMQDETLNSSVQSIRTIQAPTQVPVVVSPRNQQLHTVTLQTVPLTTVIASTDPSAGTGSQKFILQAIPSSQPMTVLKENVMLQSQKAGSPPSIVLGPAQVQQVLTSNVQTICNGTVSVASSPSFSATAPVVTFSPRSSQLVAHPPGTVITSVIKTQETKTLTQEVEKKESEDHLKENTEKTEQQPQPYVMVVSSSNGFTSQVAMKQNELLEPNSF
How it was run: as §1

EHF = molecular target: T5, EHF (Homo sapiens, UniProt Q9NZC4 1-300); conditions: protein: recombinant; tags: N-terminal GST; dsDNA, one strand shown
T5 sequence: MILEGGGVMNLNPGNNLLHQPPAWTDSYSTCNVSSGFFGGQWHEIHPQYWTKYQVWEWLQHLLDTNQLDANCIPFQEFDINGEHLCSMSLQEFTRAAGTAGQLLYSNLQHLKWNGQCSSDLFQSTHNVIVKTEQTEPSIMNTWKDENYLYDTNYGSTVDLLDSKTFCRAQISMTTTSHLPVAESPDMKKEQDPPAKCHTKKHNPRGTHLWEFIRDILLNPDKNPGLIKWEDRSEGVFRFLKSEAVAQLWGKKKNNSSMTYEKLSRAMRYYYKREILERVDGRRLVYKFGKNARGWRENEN
How it was run: as §1

SPI1 = SPI1 (Homo sapiens, UniProt P17947 1-270); conditions: protein: recombinant; tags: N-terminal GST; dsDNA, one strand shown
How it was run: as §1

SPIB = SPIB (Homo sapiens, UniProt Q01892 1-262); conditions: protein: recombinant; tags: N-terminal GST; dsDNA, one strand shown
Chain of SPIB (Q01892 whole entry): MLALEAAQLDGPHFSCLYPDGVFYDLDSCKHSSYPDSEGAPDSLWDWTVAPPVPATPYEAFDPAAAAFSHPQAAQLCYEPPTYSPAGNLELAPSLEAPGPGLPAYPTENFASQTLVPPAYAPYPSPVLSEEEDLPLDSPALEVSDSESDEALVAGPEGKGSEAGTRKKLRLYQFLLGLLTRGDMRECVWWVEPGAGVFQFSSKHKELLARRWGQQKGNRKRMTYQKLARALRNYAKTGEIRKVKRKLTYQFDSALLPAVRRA
How it was run: as §1

ELK3 = molecular target: T6, ELK3 (Homo sapiens, UniProt P41970 1-407); conditions: protein: recombinant; tags: N-terminal GST; dsDNA, one strand shown
T6 sequence: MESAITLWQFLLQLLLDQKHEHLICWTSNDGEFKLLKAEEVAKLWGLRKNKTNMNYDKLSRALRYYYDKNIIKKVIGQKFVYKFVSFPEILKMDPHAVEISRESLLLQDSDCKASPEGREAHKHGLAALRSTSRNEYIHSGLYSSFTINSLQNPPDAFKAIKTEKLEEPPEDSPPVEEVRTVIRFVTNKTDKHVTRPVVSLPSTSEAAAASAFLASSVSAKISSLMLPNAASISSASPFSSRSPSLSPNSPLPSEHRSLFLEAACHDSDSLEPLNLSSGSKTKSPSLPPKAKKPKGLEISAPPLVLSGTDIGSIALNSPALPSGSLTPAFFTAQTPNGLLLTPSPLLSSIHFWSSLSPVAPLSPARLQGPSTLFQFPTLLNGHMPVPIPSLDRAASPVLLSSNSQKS
How it was run: as §1

FEV = molecular target: T7, FEV (Homo sapiens, UniProt Q99581 1-238); conditions: protein: recombinant; tags: N-terminal GST; dsDNA, one strand shown
T7 sequence: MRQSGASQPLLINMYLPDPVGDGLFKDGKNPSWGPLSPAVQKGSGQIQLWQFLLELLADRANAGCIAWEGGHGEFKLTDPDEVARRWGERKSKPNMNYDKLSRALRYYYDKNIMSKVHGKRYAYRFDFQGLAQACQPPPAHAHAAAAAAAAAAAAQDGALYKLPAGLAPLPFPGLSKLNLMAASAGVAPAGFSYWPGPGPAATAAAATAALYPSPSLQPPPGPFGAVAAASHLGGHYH
How it was run: as §1

ETV5 = ETV5 (Homo sapiens, UniProt P41161 1-510); conditions: protein: recombinant; tags: N-terminal GST; dsDNA, one strand shown
Chain of ETV5 (P41161 whole entry): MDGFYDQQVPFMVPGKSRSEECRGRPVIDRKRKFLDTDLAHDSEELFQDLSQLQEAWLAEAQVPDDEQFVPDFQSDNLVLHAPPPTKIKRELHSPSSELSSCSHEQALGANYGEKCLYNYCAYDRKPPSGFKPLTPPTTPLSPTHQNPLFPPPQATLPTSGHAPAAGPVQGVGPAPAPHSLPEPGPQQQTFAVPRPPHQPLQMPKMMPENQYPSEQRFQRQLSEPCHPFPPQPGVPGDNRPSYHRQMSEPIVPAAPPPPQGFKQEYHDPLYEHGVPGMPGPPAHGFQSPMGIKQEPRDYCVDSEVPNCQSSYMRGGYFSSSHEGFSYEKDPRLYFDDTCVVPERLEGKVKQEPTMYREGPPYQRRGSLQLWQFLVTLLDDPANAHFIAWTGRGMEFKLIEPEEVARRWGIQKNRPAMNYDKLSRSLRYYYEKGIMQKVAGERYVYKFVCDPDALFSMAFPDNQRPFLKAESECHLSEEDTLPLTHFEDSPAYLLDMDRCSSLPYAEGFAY
How it was run: as §1

HSF1 = HSF1 (Homo sapiens, UniProt Q00613 1-529); conditions: protein: recombinant; tags: N-terminal GST; chain copies: 3; dsDNA, one strand shown
Chain of HSF1 (Q00613 whole entry): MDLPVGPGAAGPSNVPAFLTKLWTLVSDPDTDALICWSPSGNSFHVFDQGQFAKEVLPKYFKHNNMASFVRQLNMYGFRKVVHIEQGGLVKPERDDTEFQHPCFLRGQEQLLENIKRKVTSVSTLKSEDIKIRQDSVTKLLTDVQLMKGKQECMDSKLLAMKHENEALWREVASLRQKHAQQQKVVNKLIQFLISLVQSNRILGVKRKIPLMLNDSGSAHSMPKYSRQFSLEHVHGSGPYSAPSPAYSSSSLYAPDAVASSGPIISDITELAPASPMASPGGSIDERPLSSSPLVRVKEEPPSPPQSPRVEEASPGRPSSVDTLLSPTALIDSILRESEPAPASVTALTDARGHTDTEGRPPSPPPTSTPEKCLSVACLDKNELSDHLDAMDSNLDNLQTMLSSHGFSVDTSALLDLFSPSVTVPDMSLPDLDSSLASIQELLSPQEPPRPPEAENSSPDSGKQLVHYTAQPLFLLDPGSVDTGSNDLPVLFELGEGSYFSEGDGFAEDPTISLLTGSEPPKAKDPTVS
How it was run: as §1

SPIC = molecular target: T8, SPIC (Homo sapiens, UniProt Q8N5J4 1-248); conditions: protein: recombinant; tags: N-terminal GST; dsDNA, one strand shown
T8 sequence: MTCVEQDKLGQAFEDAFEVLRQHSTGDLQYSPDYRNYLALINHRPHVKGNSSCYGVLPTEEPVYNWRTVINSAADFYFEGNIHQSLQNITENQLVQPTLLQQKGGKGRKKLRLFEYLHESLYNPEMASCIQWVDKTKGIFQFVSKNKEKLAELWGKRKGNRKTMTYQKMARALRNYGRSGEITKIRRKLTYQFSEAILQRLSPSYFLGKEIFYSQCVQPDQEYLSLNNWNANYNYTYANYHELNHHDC
How it was run: as §1

ELF4 = ELF4 (Homo sapiens, UniProt Q99607 1-663); conditions: protein: recombinant; tags: N-terminal GST; dsDNA, one strand shown
Chain of ELF4 (Q99607 whole entry): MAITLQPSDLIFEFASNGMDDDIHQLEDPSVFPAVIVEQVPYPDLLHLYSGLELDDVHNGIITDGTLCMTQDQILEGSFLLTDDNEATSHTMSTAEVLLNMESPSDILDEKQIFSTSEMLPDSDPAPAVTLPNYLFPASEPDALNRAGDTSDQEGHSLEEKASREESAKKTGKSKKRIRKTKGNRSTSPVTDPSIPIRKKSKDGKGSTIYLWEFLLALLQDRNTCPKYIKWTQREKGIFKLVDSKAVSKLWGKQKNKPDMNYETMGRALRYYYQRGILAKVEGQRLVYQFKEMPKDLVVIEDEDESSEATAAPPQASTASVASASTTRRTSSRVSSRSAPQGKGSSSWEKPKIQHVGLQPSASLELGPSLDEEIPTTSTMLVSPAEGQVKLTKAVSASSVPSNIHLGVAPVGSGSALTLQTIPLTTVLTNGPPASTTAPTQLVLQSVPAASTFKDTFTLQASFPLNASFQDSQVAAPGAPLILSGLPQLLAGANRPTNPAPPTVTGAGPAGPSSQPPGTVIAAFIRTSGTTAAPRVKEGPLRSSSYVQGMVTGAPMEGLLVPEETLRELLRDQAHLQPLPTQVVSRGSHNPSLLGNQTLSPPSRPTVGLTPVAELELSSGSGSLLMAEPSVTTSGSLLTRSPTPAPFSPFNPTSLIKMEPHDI
How it was run: as §1

ELK4 = molecular target: T9, ELK4 (Homo sapiens, UniProt P28324-2 1-405); conditions: protein: recombinant; tags: N-terminal GST; dsDNA, one strand shown
T9 sequence: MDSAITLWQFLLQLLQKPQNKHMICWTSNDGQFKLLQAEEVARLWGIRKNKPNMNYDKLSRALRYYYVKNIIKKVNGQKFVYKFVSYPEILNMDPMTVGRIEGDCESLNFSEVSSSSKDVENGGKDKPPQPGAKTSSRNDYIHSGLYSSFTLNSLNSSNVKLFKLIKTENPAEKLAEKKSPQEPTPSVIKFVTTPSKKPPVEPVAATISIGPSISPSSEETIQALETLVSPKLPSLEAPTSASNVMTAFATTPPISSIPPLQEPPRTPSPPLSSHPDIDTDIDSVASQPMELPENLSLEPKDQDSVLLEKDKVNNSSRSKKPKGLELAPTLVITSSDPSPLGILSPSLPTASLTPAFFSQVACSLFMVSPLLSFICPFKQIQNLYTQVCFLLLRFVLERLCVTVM
How it was run: as §1

ETV2 = molecular target: T10, ETV2 (Homo sapiens, UniProt O00321 1-342); conditions: protein: recombinant; tags: N-terminal GST; dsDNA, one strand shown
T10 sequence: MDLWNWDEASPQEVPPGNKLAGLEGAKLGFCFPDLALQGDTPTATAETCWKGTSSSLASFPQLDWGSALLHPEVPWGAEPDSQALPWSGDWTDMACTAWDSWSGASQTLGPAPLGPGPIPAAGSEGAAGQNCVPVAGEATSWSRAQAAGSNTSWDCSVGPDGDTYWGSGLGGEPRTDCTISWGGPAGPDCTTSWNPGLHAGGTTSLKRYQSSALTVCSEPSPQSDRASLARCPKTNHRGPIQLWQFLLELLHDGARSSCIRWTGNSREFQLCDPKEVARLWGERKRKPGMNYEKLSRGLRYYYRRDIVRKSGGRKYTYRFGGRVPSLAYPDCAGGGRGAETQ
How it was run: as §1

ELF3 = molecular target: T11, ELF3 (Homo sapiens, UniProt P78545 1-371); conditions: protein: recombinant; tags: N-terminal GST; dsDNA, one strand shown
T11 sequence: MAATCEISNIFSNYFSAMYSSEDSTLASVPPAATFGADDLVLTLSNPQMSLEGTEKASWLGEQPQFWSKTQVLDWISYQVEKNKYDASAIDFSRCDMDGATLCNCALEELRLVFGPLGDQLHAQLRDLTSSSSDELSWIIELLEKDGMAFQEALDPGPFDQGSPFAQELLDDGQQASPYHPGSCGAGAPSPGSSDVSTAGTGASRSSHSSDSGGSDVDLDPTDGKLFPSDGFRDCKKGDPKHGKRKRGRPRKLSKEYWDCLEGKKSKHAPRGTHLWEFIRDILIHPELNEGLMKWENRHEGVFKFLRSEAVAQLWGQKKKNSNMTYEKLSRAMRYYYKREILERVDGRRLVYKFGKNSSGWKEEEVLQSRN
How it was run: as §1

CRX = CRX (Homo sapiens, UniProt O43186 1-299); conditions: protein: recombinant; tags: N-terminal GST; dsDNA, one strand shown
Chain of CRX (O43186 whole entry): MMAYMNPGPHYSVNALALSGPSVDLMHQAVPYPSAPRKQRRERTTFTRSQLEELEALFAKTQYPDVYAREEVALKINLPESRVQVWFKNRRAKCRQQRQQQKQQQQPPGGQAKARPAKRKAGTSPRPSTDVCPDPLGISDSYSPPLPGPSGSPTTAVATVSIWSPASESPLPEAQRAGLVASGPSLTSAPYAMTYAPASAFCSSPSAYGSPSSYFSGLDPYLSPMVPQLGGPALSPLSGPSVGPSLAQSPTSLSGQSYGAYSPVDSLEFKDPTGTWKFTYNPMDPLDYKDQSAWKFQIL
How it was run: as §1

ETV1 = ETV1 (Homo sapiens, UniProt P50549 1-477); conditions: protein: recombinant; tags: N-terminal GST; dsDNA, one strand shown
Chain of ETV1 (P50549 whole entry): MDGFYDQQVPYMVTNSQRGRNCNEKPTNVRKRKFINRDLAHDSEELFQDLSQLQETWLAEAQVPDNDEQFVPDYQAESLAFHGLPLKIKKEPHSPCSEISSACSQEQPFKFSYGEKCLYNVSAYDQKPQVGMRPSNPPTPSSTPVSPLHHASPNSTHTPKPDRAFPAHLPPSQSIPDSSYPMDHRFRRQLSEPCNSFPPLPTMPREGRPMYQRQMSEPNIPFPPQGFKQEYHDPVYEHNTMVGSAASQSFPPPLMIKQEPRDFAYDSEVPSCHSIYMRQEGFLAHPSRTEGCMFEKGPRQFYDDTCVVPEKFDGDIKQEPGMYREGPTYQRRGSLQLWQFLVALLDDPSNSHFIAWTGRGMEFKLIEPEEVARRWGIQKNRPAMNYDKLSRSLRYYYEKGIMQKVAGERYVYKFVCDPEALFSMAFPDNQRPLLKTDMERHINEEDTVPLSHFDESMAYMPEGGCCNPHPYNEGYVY
How it was run: as §1

AATGCT
binding signal (FLI1): 1.16 fold enrichment (6-mer frequency, TF over GST control)
binding signal (ELK1): 1.17 fold enrichment (6-mer frequency, TF over GST control)
binding signal (GABPA): 1.14 fold enrichment (6-mer frequency, TF over GST control)
binding signal (ERG): 1.16 fold enrichment (6-mer frequency, TF over GST control)
binding signal (ELF1): 1.16 fold enrichment (6-mer frequency, TF over GST control)
binding signal (EHF): 1.14 fold enrichment (6-mer frequency, TF over GST control)
binding signal (SPI1): 1.12 fold enrichment (6-mer frequency, TF over GST control)
binding signal (SPIB): 1.16 fold enrichment (6-mer frequency, TF over GST control)
binding signal (ELK3): 1.12 fold enrichment (6-mer frequency, TF over GST control)
binding signal (FEV): 1.2 fold enrichment (6-mer frequency, TF over GST control)
binding signal (ETV5): 1.27 fold enrichment (6-mer frequency, TF over GST control)
binding signal (HSF1): 1.29 fold enrichment (6-mer frequency, TF over GST control)
binding signal (SPIC): 1.24 fold enrichment (6-mer frequency, TF over GST control)
binding signal (ELF4): 1.25 fold enrichment (6-mer frequency, TF over GST control)
binding signal (ELK4): 1.3 fold enrichment (6-mer frequency, TF over GST control)
binding signal (ETV2): 1.3 fold enrichment (6-mer frequency, TF over GST control)
binding signal (ELF3): 1.21 fold enrichment (6-mer frequency, TF over GST control)
binding signal (CRX): 1.26 fold enrichment (6-mer frequency, TF over GST control)
binding signal (ETV1): 1.24 fold enrichment (6-mer frequency, TF over GST control)
